High-throughput results (PubChem)
Only some compounds are listed: those with a hit (about 3.1% of all), similar ones and a draw of the others.
PAFAH1B2 inh – PAFAH1B2 (human) inhibition; P68402; recombinant PAFAH1B2, FP-rhodamine activity probe, fluorescence polarization; inhibition, % at 3.39 µM; hit rate 1.2% among 340,000; AID 492953;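 active means inhibition above the mean of all tested compounds plus 3 SD, cut at about 24% in these data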;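 further: 0% = enzyme with DMSO and 100% = wells lacking PAFAH1B2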
PAFAH1B3 inh – blocks human PAF acetylhydrolase 1B catalytic subunit 3; hit rate 0.28% among 340,000; recombinant PAFAH1B3, FP-rhodamine probe, fluorescence polarization; inhibition, % at 3.39 µM; Q15102;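 active means inhibition above the screen-wide average of all tested compounds plus 3 SD, cut at about 25% in these data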;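 further: 0% = enzyme with DMSO only and 100% = wells lacking PAFAH1B3 protein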
E coli Lon inh – E. coli protease La inhibition | P0A9M0 | AID 602123 | hit rate 0.42% among 360,000 | purified E. coli Lon protease, fluorescence polarization | inhibition, % at 7.94 µM; in the data active means inhibition above about 13%, passing the limit was not always enough;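 further: 0% = enzyme with probe and DMSO and 100% = no enzyme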
pPAFAH inh – pPAFAH (human) enzyme inhibition; Q13093; recombinant pPAFAH, FP-rhodamine probe fluorescence polarization; hit rate 1.5% among 330,000; inhibition, % at 3.39 µM; AID 463082;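 active means inhibition above the mean inhibition across the screen plus 3 SD, cut at about 25% in these data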;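 further: inhibitors block binding of the rhodamine activity-based probe so polarization drops; 0% = enzyme with DMSO and 100% = wells lacking pPAFAH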
PAFAH2 inh – PAFAH2 (human) inhibition. recombinant PAFAH2, FP-rhodamine activity probe, fluorescence polarization. Q99487. hit rate 0.99% among 340,000. inhibition, % at 3.39 µM;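 active means inhibition above the mean over all tested compounds plus 3 SD, cut at about 30% in these data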;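 further: inhibitors block probe labeling of enzyme so polarization drops; 0% = enzyme with DMSO and 100% = wells lacking PAFAH2 protein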
Rin1 Abl inh – inhibitors of human Rin1-Abl protein interaction. AID 588664. hit rate 0.4% among 360,000. inhibition, % at 7.35 µM. TR-FRET Rin1/Abl binding, biochemical. P00519+Q13671; in the data active means inhibition above about 5%, passing the limit was not always enough
PAFAH1B3 conf FP – PAFAH1B3 (human) inhibition, confirmed | AID 493032 | recombinant PAFAH1B3, FP-Rh activity-based probe, fluorescence polarization | inhibition, % at 3.39 µM | shares compounds with PAFAH1B3 inh | hit rate 30% among 390;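 active means average inhibition over triplicate runs above the hit cutoff set in the earlier primary screen, cut at about 25% in these data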;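 further: 0% = enzyme with DMSO and 100% = wells lacking PAFAH1B3 protein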
Starred values were filed as active, the others as inactive; . = no result shown; ! = not active in a repeat.

SMILES | PAFAH1B2 inh | PAFAH1B3 inh | E coli Lon inh | pPAFAH inh | PAFAH2 inh | Rin1 Abl inh | PAFAH1B3 conf FP
CCOC(=O)C1=C(COC(=O)CCOc2ccccc2C)NC(=O)NC1C (configuration not stated) | 6 | -2 | 2 | 6 | 9 | 0 | .
COc1cc(NS(=O)(=O)c2ccc(NC(=S)NC(=O)/C=C/c3ccco3)cc2)ncn1 | 9 | 29* | -15 | . | 27 | 3 | 17
C=CCn1c(NC(=O)c2ccc(Br)o2)c(S(=O)(=O)c2ccccc2)c2nc3ccccc3nc21 | 17 | 53* | 6 | 6 | 25 | -5 | 6
Cn1nc(C(C)(C)C)c(NC(=O)c2ccc(F)cc2)c1C(C)(C)C | -2 | 31* | 0 | 1 | -4 | 1 | 7
C=CCOc1ccc(C2C3=C(CCCC3=O)N(CC(=O)O)C3=C2C(=O)CCC3)cc1OCC | 2 | 6 | -1 | 5 | 2 | 2 | .
C[C@H](CO)N1C[C@H](C)[C@@H](CN(C)C(=O)Nc2ccc(C(F)(F)F)cc2)Oc2c(NC(=O)NC3CCCCC3)cccc2C1=O | 23 | 1 | 2 | 0 | -1 | 1 | .
COC(=O)c1cc2c(n1S(=O)(=O)c1ccc(C)cc1)C(=O)C(=O)c1[nH]cc(C(=O)OCc3ccccc3)c1-2 | 7 | 39* | -5 | . | 13 | 2 | 34*
CNC(=O)c1[nH]nc2c1CCc1cc(OC)ccc1-2 | 15 | 28* | -1 | 0 | 29 | -1 | 9
Cc1cc(C)nc(N2CCC(C(=O)Nc3ccc(Oc4ccccc4)cc3)CC2)n1 | 2 | 108* | -7 | -2 | 5 | -1 | 10
O=C(N/N=C1\C/C(=N\NC(=O)c2ccncc2)c2ccccc21)c1ccncc1 | 14 | 28* | 6 | 22 | 22 | 2 | 12
CCCNC(=O)C1(C)CCCN(C(=O)c2c(F)ccc(C)c2F)C1 (configuration not stated) | . | . | 6 | . | . | -4 | .
N[C@@H](Cc1c[nH]c2ccc(O)cc12)C(=O)O | -1 | -5 | -11 | 10 | -1 | 0 | .
CS/C(=N\S(=O)(=O)c1cccs1)NC(=O)CSc1nc2ccccc2s1 | 20 | 31*! | -12 | 8 | 3 | 4 | 20
CC(C)C1Nc2ccc(C(=O)O)cc2C2C=CCC21 (configuration not stated) | 12 | 29* | -3 | 23 | 26 | 2 | 16
Cc1cccnc1Nc1nc(-c2ccc(O)c(O)c2)cs1 | -2 | 21 | -4 | 24 | -1 | 6 | .
CCOc1ccc(-c2c(=O)n(O)c3ccccc3[n+]2[O-])cc1 | 5 | 4 | -10 | 7 | -3 | 1 | .
CCCCNC(=O)c1nc(C2CCN(S(=O)(=O)c3ccc(F)c(F)c3)CC2)oc1-c1ccccc1 | . | . | -12 | . | . | 8 | .
O=C1CC(c2cccc([N+](=O)[O-])c2)c2cc3c(cc2N1)CCC3 (configuration not stated) | 7 | 6 | 2 | 13 | 3 | 1 | .
Cc1ccc(-n2c(C)cc(C(=O)NS(=O)(=O)c3ccc(C)cc3)c2C)cc1 | 9 | 52* | 2 | 10 | 2 | -2 | 36*
CCCCN(C(=O)C1=COCCO1)c1c(N)n(CCC)c(=O)[nH]c1=O | 2 | 6 | -1 | 3 | -4 | -1 | .
O=C(O)c1cc(NN=C2c3ccccc3-c3ccccc32)ccc1Cl | 9 | 48* | -3 | 5 | 24 | -1 | 37*
Cc1cccc2c1NC(=O)C2=O | 14 | 36* | -8 | . | 16 | -2 | 25
O=C(O)c1ccc(Nc2nc(-c3ccc([N+](=O)[O-])cc3)nc3ccccc23)cc1 | 8 | 26* | 3 | . | 11 | -1 | 14
Cc1[nH]n(-c2ccccc2)c(=O)c1N=Nc1c(O)cc(S(=O)(=O)N(C)C)c2ccccc12 | 16 | 27* | 8 | 22 | 22 | 5 | 11
Cc1cccc(N2C(=NC(=O)c3ccccc3)SC3CS(=O)(=O)CC32)c1 (configuration not stated) | 1 | 8 | 8 | -3 | 1 | -2 | .
O=C(COC(=O)c1ccc([N+](=O)[O-])s1)Nc1ncc(C(F)(F)F)cc1Cl | 11 | 30* | -21 | 14 | 25 | 1 | 10
COc1cc(CCNC2=CC(=O)c3ncccc3C2=O)ccc1O | 11 | 35* | 1 | . | 13 | -7 | 22
CSc1nc2ccc(NC(=O)c3cc4ccccc4o3)cc2s1 | -3 | -3 | -2 | -6 | -2 | -2 | .
c1ccc(SCCN2CCN(c3ccccc3)CC2)cc1 | 4 | 0 | 8 | 4 | 4 | -1 | .
